Assay results from the supplement of paper PMC7184167.
Where a name gives a salt, the structure may show the parent alone.

Tested on: replication-induced senescent mouse newborn dermal fibroblasts (NBF)
Experiment: relative cell viability of senescent cells (fraction); higher = less killing of senescent cells
Settings: 1 µM; 3 days
Protocol: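 Replication-induced senescent newborn mouse skin fibroblasts (NBFs) in 24-well plates were treated with a Selleck FDA-approved drug library at 1 µM for 3 days.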

| SMILES | relative cell viability |
| --- | --- |
| C#C[C@]1(O)CC[C@H]2[C@@H]3CCC4=CC(=O)CC[C@@H]4[C@H]3CC[C@@]21CC [Levonorgestrel] | 0.996 |
| COc1ccccc1OCCNCC(O)COc1cccc2[nH]c3ccccc3c12 (stereo not given) [Carvedilol] | 1.14 |
| Nc1ccc(S(=O)(=O)Nc2ccccn2)cc1 [Sulfapyridine] | 0.951 |
| C[C@H](NCc1ccc(OCc2cccc(F)c2)cc1)C(N)=O [Safinamide Mesylate] | 0.955 |
| CCCc1nc(C(C)(C)O)c(C(=O)OCc2oc(=O)oc2C)n1Cc1ccc(-c2ccccc2-c2nnn[nH]2)cc1 [Olmesartan Medoxomil] | 0.252 |
| CCCCC1=NC2(CCCC2)C(=O)N1Cc1ccc(-c2ccccc2-c2nnn[nH]2)cc1 [Irbesartan] | 0.868 |
| CC(C)c1cc(-c2n[nH]c(=O)n2-c2ccc3c(ccn3C)c2)c(O)cc1O [Ganetespib (STA-9090)] | 0.0837 |
| CCCc1cc(C(N)=S)ccn1 [Protionamide] | 1.02 |
| C[N+]1(C)[C@@H]2C[C@@H](OC(=O)C(O)(c3cccs3)c3cccs3)C[C@H]1[C@@H]1O[C@@H]12 [Tiotropium Bromide hydrate] | 1.07 |
| Nc1ccccc1NC(=O)c1ccc(CNc2nccc(-c3cccnc3)n2)cc1 [Mocetinostat (MGCD0103)] | 0.36 |
| COc1cc2nccc(Oc3ccc(NC(=O)Nc4cc(C)on4)c(Cl)c3)c2cc1OC [Tivozanib (AV-951)] | 1.04 |
| Nc1ncn([C@@H]2O[C@H](CO)[C@@H](O)[C@H]2O)c(=O)n1 [Azacitidine] | 0.436 |
| Cn1cnc([N+](=O)[O-])c1Sc1ncnc2[nH]cnc12 [Azathioprine] | 0.986 |
| C[C@H]1C[C@@H]2[C@H]([C@@H](O)C[C@@]3(C)[C@H]2CC[C@]3(O)C(=O)CO)[C@@]2(C)C=CC(=O)C=C12 [Methylprednisolone] | 1.09 |
| CCCc1nc2c(C)cc(-c3nc4ccccc4n3C)cc2n1Cc1ccc(-c2ccccc2C(=O)O)cc1 [Telmisartan] | 1.15 |
| CC(C)(C)C(=O)OCOP(=O)(COCCn1cnc2c(N)ncnc21)OCOC(=O)C(C)(C)C [Adefovir Dipivoxil] | 0.924 |
| Cn1c(=O)c2[nH]cnc2n(C)c1=O [Aminophylline] | 0.98 |
| Nc1ccn([C@H]2CC[C@@H](CO)O2)c(=O)n1 [Zalcitabine] | 0.129 |

| SMILES | relative cell viability |
| --- | --- |
| Cc1nc(Nc2ncc(C(=O)Nc3c(C)cccc3Cl)s2)cc(N2CCN(CCO)CC2)n1 [Dasatinib] | 1.39 |
| COC(=O)[C@@H]1CC2=CC(=O)CC[C@]2(C)[C@@]23O[C@@H]2C[C@@]2(C)[C@@H](CC[C@@]24CCC(=O)O4)[C@H]13 [Eplerenone] | 0.925 |
| CC(C)c1cc(C(=O)N2Cc3ccc(CN4CCN(C)CC4)cc3C2)c(O)cc1O | 0.0951 |
| Cn1c(=O)c2c(ncn2CC(O)CO)n(C)c1=O (stereo not given) [Dyphylline] | 0.335 |
| CC1Cc2ccccc2N1NC(=O)c1ccc(Cl)c(S(N)(=O)=O)c1 (stereo not given) [Indapamide] | 0.965 |
| COc1ccc(C2CNC(=O)C2)cc1OC1CCCC1 (stereo not given) [Rolipram] | 1.07 |
| CCn1cc(C(=O)O)c(=O)c2cc(F)c(N3CCNCC3)nc21 [Enoxacin] | 1.05 |
| COc1ccccc1OCC(O)COC(N)=O (stereo not given) [Methocarbamol] | 1.03 |
| Cc1nc(=O)c2cc(CN(C)c3ccc(C(=O)N[C@@H](CCC(=O)O)C(=O)O)s3)ccc2[nH]1 [Raltitrexed] | 0.916 |
| CN1CCN(CCOc2cc(OC3CCOCC3)c3c(Nc4c(Cl)ccc5c4OCO5)ncnc3c2)CC1 [Saracatinib (AZD0530)] | 0.626 |
| Nc1ncnc2c1ncn2[C@@H]1O[C@H](CO)[C@@H](O)[C@H]1O [Adenosine] | 0.937 |
| CNS(=O)(=O)CCc1ccc2[nH]cc(C3CCN(C)CC3)c2c1 [Naratriptan HCl] | 1.14 |
| NC(=O)c1cnccn1 [Pyrazinamide] | 1.17 |
| NS(=O)(=O)c1cc2c(cc1Cl)NCNS2(=O)=O [Hydrochlorothiazide] | 1.07 |
| Cc1cc(Nc2cc(N3CCN(C)CC3)nc(Sc3ccc(NC(=O)C4CC4)cc3)n2)n[nH]1 [Tozasertib (VX-680, MK-0457)] | 0.364 |
| CCC[S+]([O-])c1ccc2[nH]c(NC(=O)OC)nc2c1 (stereo not given) [Albendazole Oxide] | 0.993 |
| Cn1cc(CNCC2CCN(c3ncc(C(=O)NO)cn3)CC2)c2ccccc21 | 0.757 |
